This note sets out measurements from PubChem BioAssay (NCATS).

Records with an inconclusive call do not appear. Calls of active or inactive are those of the source. Unless noted, the call rests on the fitted dose curve; in most records, active means well fitted curve in the direction sought with a large enough effect; inconclusive means small, poorly fitted or top-dose-only effect, or another doubt; inactive means no such curve, though single readings can be large; an effect the other way counts as inactive or inconclusive. Where only a bound is given, the exact number is not on record here.

For experiment [1], the target named is Cytochrome P450 1A2 (Homo sapiens) (UniProt P05177). Briefly: p450-cyp1a2 (AID 410; calls by dose curve; further: potency means the concentration at half of the fitted maximal effect;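 on activity change, negative = inhibition: -100% = full effect of reference inhibitor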). The procedure, abridged:
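Luminescent readout of luciferin formed from Luciferin-ME by human CYP1A2; data normalized against complete inhibition by 57 uM furafylline. Enzyme 20nM, substrate 100uM at Km, 100mM KPO4 buffer, 60 min reaction at room temperature.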

The target of experiment [2] is Glucocorticoid receptor (Homo sapiens) (UniProt P04150). The experiment can be described thus: GR-GFP Redistribution (AID 450;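 active means compounds whose dose series gives a full or clear partial fitted curve of increased nuclear translocation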; further: potency means the concentration at half of the fitted maximal effect). The settings on record: U2OS GR-GFP nuclear translocation, laser cytometry, 2 h.
Chain of Glucocorticoid receptor (Homo sapiens) (P04150 whole entry, looked up): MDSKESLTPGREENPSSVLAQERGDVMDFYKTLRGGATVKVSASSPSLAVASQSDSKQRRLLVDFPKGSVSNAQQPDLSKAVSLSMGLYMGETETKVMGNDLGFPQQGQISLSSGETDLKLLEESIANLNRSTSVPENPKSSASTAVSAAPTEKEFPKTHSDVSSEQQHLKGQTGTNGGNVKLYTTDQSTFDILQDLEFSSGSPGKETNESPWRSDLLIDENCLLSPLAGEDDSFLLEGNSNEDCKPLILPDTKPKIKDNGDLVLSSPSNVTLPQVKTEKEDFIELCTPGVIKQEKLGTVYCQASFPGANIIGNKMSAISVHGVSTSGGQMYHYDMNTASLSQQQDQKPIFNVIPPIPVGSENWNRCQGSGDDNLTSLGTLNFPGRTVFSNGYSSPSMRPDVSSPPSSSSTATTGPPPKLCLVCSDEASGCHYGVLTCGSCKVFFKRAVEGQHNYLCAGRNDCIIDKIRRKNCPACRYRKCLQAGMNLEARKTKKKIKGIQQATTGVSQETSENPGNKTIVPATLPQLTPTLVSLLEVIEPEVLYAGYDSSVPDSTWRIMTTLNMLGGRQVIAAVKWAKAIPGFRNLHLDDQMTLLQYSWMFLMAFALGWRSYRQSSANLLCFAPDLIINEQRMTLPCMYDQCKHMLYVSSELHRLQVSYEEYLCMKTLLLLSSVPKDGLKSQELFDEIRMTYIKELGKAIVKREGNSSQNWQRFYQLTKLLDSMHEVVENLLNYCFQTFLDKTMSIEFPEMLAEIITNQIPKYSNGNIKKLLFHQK
The target is the same in experiment [3]. The experiment can be described thus: GR-EFC Redistribution (AID 451; calls by dose curve; further: potency means the concentration at half of the fitted maximal effect). The settings on record: CHO-K1 GR-EFC translocation, beta-gal luminescence, 2 h. In a few lines:
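CHO-K1 cells stably expressing nuclear-localized β-gal enzyme acceptor and GR fused C-terminally to the enzyme donor fragment; ligand-driven nuclear translocation restores β-gal by complementation. Compounds titrated up to 46 uM final, 2 h at 37 °C; luminescence read.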

The target of experiment [4] is Mitogen-activated protein kinase 10 (Mus musculus) (UniProt Q61831). Briefly: JNK3 AlphaScreen Assay (AID 530; active means well fitted curve in either direction with a large enough effect, not every such curve was filed as active;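 further: kinase came from lysate of stimulated human HepG2 cells; signal reports phosphorylation of biotinylated GST-cJun 1-79 at Ser73 with 10 µM ATP; on the % scale 0 is the no-effect control and ±100 the full control effect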). In a few lines:
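Inhibitors reduce antibody binding to phosphorylated biotin-cJun, lowering AlphaScreen luminescence. Lysates from HepG2 cells pre-activated by IL-1beta plus TNF-alpha supplied JNK3; compounds were titrated.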
In general terms: Alpha assays give light when donor and acceptor beads are brought close together.

For experiment [5], the target named is 3',5'-cyclic-AMP phosphodiesterase 4B (Homo sapiens) (UniProt Q07343). The experiment can be described thus: qHTS Assay for Inhibitors of PDE-IV (AID 607; active means well fitted activation curve with a large enough effect in the main read-out, with a control signal flat, not every such curve was filed as active; further: % of control where 0% means no effect). The procedure, abridged: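 ACTOne HEK293 cells carry a modified cAMP-gated CNG channel and express endogenous PDE4; plated 1000 cells/well, compounds up to 22.9 uM final. Membrane-potential dye fluorescence (ex 535/em 590) was read; parental cells received 10 uM forskolin + 100 uM RO 20-1724.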
Chain of 3',5'-cyclic-AMP phosphodiesterase 4B (Homo sapiens) (Q07343 whole entry, looked up): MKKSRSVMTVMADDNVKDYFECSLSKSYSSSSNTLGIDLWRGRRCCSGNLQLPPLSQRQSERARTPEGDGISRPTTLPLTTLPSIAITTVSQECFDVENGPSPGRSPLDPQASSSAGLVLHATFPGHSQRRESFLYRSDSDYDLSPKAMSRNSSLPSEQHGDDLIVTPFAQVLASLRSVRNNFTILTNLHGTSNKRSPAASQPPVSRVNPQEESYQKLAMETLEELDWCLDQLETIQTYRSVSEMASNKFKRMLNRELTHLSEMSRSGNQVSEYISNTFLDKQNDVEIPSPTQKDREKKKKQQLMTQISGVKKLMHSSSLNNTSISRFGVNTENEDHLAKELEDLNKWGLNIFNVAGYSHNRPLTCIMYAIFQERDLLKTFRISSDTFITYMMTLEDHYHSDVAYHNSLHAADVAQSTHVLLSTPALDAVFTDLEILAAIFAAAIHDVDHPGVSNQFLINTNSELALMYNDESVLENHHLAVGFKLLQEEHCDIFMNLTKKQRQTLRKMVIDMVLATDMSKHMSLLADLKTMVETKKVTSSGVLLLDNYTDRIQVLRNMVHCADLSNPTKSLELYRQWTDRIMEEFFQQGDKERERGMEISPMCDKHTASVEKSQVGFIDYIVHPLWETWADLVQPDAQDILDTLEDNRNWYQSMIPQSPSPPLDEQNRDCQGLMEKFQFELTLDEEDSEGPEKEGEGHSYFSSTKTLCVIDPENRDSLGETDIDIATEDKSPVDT

The nature of experiment [6]: qHTS Assay for Lipid Storage Modulators (AID 1519; calls by dose curve). The note with it: Drosophila S3 cells, BODIPY lipid droplet/cell ratio, laser cytometry, cells loaded with oleic acid; for activity change, negative = inhibition: at 57.5 µM (top of the series). The procedure, abridged: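 Cells seeded at 5,000 per well were treated with compounds over a concentration series and loaded with oleic acid (400 uM, as added). Lipid droplet fluorescence (488 nm excitation, 500-530 nm channel) was read by laser-scanning cytometry and normalized to 20 uM Triacsin C.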
(Quantitative high-throughput screening tests each substance at several concentrations.)

Experiment [7] deals with DNA dC->dU-editing enzyme APOBEC-3G (Homo sapiens) (UniProt Q9HC16). Briefly: qHTS for inhibitors of Vif-A3G interactions: Validation (AID 588379). Further: 0% is about no effect. The procedure, abridged:
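HeLa cells stably expressing Vif and A3G-eYFP, 700 cells/well, incubated overnight at 37 deg C, then exposed to compound overnight at 37 deg C. Inhibition of Vif-mediated degradation read as increased yellow fluorescence (Ex 488/Em 500-530) by laser-scanning cytometry.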

Experiment [8] has as its system Zika virus NS2B-NS3 protease. The experiment can be described thus: Primary screen GU AMC qHTS for Zika virus inhibitors (AID 1347154). Further: nearly all actives have a fitted effect of over 70% in size. Further: potency means the concentration at half of the fitted maximal effect.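 On activity change, negative = inhibition: 0% = no-inhibitor control and -100% = no-enzyme control.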 The procedure, abridged: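 Unlinked Zika NS2B hydrophilic domain/NS3 protease domain noncovalent complex (25 nM final) in 10 mM Tris-HCl pH 8.0, 0.01% Tween 20, with AMC peptide substrate. Fluorescence (ex 340, em 450 nm) change over 15 min, room temperature; percent inhibition fitted to 4-parameter Hill equation.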

For experiment [9], the target named is Cytochrome P450 2C9 (Homo sapiens) (UniProt P11712). Briefly: qHTS Assay for Inhibitors and Substrates of Cytochrome P450 2C9 (AID 883). Further: potency means the concentration at half of the fitted maximal effect; nearly all actives have a fitted effect of over 60% in size. In a few lines:
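A luminogenic readout tracked human CYP2C9 (10nM) converting deoxyluciferin (100uM, at KM) in 25mM KPO4 during 60 min at 37C with regenerated NADPH. Values normalized to 57uM sulphaphenazole as complete inhibition.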

The target in experiment [10] is Cytochrome P450 2D6 (Homo sapiens) (UniProt P10635). The experiment can be described thus: qHTS Assay for Inhibitors and Substrates of Cytochrome P450 2D6 (AID 891). Further: potency means the concentration at half of the fitted maximal effect; nearly all actives have a fitted effect of over 60% in size. The procedure, abridged:
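Human CYP2D6 (5 nM) with 30 uM Luciferin-ME EGE (at Km) in 100 mM KPO4, compound preincubated 10 min, then NADPH regeneration system for 60 min at room temperature. Luciferin read by luminescence; normalized to 1.43 uM quinidine.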

Experiment [11] has as its target Cytochrome P450 2C19 (Homo sapiens) (UniProt P33261). Briefly: qHTS Assay for Inhibitors and Substrates of Cytochrome P450 2C19 (AID 899). Further: potency means the concentration at half of the fitted maximal effect; nearly all actives have a fitted effect of over 60% in size. In a few lines:
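NADPH-dependent conversion of Luciferin-H EGE (10uM, at KM) by 5nM enzyme in 50mM KPO4, 60 min at 37C following 10 min compound preincubation. Stopped with luciferin detection buffer; luminescence read after 20 min.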

Experiment [12] deals with Ubiquitin carboxyl-terminal hydrolase 1 (Homo sapiens) (UniProt O94782). Briefly: Inhibitors of USP1/UAF1: Pilot qHTS (AID 504865).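 Further: rhodamine fluorescence freed from ubiquitin-rhodamine substrate followed over time; top concentration of the series differs between compounds; on the % scale 0 is the no-effect control and ±100 the full control effect; nearly all actives have a fitted effect of over 35% in size.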 The procedure, abridged:
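Deubiquitinase activity followed as kinetic rhodamine fluorescence release from 150 nM Ub-Rho. 1 nM USP1/UAF1 with compound, after 15 min room-temperature preincubation, in HEPES pH 7.8 buffer containing TCEP, EDTA, BSA and Tween-20.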

The target in experiment [13] is Cytochrome P450 3A4 (Homo sapiens) (UniProt P08684). Briefly: qHTS Assay for Inhibitors and Substrates of Cytochrome P450 3A4 (AID 884). Further: potency means the concentration at half of the fitted maximal effect; nearly all actives have a fitted effect of over 50% in size. The procedure, abridged: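 20 nM human CYP3A4 with 25 uM Luciferin-PPXE (at KM) in 200 mM KPO4, preincubated 10 min with compound; NADPH regeneration started a 60 min RT reaction. Luciferin detected by luminescence, normalized to 57 uM ketoconazole as full inhibition.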

Experiment [14] in a line: AP1 Signaling Pathway (AID 357; active means well fitted curve in either direction with a large enough effect, not every such curve was filed as active;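 further: ME-180 reporter cells stimulated with EGF at its EC50 level; on the % scale 0 is the no-effect control and ±100 the full control effect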). The settings on record: ME-180 AP-1-bla reporter, EGF-induced, beta-lactamase ratio, 5 h. The procedure, abridged:
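A ratiometric CCF4 readout (405 nm excitation; 460 and 530 nm emission) quantified AP-1-driven beta-lactamase in ME-180 cells after 5 h with compound and EC50 EGF; AC50 values were derived for activators and inhibitors.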

A short description of experiment [15]: NFAT Signaling Pathway (AID 444; active means well fitted curve in either direction with a large enough effect, not every such curve was filed as active;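 further: carbachol stimulus at about its EC50 of 1 µM final; on the % scale 0 is the no-effect control and ±100 the full control effect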). The note with it: Jurkat NFAT-bla M1, carbachol, beta-lactamase ratio, 5 h. In a few lines:
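Jurkat cells carrying an NFAT-driven β-lactamase reporter and co-transfected muscarinic M1 receptor were treated with compound plus carbachol (1 uM final, an EC50 level) for 5 h at 37 °C. CCF4 loading followed for 1 h at RT; 460/530 nm ratio gave %activity.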

A short description of experiment [16]: Stat Signaling Pathway (AID 446; active means well fitted curve in either direction with a large enough effect, not every such curve was filed as active;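 further: ME-180 cervical cancer cells given 40 pM IL-6 alongside compound; SIE-controlled beta-lactamase reporter measured as 460/530 nm FRET emission ratio; on the % scale 0 is the no-effect control and ±100 the full control effect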). The settings on record: ME-180 SIE beta-lactamase reporter, IL-6 stimulated, 5 h. The procedure, abridged: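 ME-180 SIE-bla cells; overnight plating; cpd + IL-6 40 pM, 5 h, 37 C; LiveBLAzer 2.5 h RT; 460/530 nm emission ratio. Normalized to 300 pM IL-6 and 125 nM JAK inhibitor controls.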
Experiment [17] concerns the target Guanine nucleotide-binding protein G(i) subunit alpha-1 (Homo sapiens) (UniProt P63096). The experiment can be described thus: qHTS Assay for Inhibitors of RGS12 GoLoco Motif Activity (Green Fluorophore) (AID 879).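 Further: 0% = labeled peptide with Gαi1 and full inhibition = labeled peptide alone without protein; negative values mean loss of peptide binding seen as reduced polarization.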 In a few lines:
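Fluorescence polarization assay: 50 nM Gαi1 with 10 nM FITC-labeled RGS12 GoLoco peptide in 10 mM Tris pH 7.5, 150 mM NaCl, 0.1 mM GDP, 0.05% NP40, 10 min at room temperature with compound.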

In experiment [18] the target is Pyruvate kinase (Leishmania mexicana) (UniProt Q27686). Briefly: qHTS Validation Assay for Inhibitors of Leishmania Mexicana Pyruvate Kinase (AID 945).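 Further: 0% = DMSO only neutral control wells.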 In a few lines: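 LmPYK E451W 0.2 nM; 0.5 mM PEP, 0.1 mM ADP, 7 mM MgCl2, 50 mM KCl, imidazole pH 7.2, 0.01% Tween 20, 0.05% BSA; 1 h RT; PKLight luminescence; DMSO-normalized.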
[19] abbreviates: measured here: cell count channel max response.
Where [20] appears, read: measured here: lipid channel max response.

Chain of DNA dC->dU-editing enzyme APOBEC-3G (Homo sapiens) (Q9HC16 whole entry, looked up): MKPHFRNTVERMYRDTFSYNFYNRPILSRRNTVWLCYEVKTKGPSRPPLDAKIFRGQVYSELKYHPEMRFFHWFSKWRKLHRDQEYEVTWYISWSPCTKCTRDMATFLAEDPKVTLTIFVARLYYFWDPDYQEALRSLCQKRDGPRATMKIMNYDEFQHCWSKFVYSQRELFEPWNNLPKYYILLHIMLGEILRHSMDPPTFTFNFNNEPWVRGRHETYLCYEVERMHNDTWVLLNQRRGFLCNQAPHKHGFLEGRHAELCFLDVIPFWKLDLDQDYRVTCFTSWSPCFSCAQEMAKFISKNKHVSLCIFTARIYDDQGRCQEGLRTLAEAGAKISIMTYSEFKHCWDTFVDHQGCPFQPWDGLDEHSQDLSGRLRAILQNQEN
Chain of Cytochrome P450 1A2 (Homo sapiens) (P05177 whole entry, looked up): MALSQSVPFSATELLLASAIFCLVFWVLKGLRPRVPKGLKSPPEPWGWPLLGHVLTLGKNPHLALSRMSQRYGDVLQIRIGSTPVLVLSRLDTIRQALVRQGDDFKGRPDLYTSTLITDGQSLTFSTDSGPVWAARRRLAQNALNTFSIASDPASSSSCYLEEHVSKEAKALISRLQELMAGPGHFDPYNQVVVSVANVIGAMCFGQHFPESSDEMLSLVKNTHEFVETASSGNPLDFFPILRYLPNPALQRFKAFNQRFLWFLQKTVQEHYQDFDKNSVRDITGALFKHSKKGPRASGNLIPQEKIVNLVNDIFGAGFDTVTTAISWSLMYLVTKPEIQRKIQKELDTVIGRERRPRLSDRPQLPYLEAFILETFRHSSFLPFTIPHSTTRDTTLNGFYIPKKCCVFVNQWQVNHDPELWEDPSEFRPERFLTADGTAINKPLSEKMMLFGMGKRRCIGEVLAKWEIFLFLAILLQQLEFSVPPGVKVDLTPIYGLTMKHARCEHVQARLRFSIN
Chain of Ubiquitin carboxyl-terminal hydrolase 1 (Homo sapiens) (O94782 whole entry, looked up): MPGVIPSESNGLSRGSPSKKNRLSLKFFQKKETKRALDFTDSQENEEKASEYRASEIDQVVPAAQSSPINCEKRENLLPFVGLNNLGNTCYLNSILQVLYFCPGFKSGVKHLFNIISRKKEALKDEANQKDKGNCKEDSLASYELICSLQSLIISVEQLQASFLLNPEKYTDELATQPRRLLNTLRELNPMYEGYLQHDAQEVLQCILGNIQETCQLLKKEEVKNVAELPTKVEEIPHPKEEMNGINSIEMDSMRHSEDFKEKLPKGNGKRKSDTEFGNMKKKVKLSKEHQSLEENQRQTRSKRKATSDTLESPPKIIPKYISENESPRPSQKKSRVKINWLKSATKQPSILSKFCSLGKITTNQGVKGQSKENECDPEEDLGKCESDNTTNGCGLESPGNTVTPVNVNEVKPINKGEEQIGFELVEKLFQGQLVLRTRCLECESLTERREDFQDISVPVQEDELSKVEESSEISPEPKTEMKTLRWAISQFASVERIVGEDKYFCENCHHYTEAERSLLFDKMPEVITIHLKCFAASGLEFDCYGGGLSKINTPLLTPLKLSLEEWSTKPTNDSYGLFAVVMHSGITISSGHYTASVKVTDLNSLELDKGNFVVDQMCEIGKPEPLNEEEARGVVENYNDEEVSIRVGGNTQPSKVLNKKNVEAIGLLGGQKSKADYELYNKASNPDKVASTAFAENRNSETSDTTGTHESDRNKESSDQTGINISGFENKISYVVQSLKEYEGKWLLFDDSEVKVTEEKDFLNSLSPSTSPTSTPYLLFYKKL
Chain of Cytochrome P450 2C19 (Homo sapiens) (P33261 whole entry, looked up): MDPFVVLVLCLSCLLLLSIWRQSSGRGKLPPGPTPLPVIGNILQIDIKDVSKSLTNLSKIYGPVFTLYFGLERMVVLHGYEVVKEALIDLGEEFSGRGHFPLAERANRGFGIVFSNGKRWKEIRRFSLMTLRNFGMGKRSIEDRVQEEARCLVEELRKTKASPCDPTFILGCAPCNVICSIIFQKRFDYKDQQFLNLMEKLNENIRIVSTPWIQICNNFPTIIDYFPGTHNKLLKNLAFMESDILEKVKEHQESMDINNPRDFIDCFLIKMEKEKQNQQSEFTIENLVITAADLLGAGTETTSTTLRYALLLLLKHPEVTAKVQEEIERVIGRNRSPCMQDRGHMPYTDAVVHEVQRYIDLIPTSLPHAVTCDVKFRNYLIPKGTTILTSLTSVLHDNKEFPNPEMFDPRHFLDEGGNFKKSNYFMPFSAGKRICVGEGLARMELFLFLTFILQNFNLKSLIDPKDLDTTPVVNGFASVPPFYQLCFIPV
Chain of Cytochrome P450 2D6 (Homo sapiens) (P10635 whole entry, looked up): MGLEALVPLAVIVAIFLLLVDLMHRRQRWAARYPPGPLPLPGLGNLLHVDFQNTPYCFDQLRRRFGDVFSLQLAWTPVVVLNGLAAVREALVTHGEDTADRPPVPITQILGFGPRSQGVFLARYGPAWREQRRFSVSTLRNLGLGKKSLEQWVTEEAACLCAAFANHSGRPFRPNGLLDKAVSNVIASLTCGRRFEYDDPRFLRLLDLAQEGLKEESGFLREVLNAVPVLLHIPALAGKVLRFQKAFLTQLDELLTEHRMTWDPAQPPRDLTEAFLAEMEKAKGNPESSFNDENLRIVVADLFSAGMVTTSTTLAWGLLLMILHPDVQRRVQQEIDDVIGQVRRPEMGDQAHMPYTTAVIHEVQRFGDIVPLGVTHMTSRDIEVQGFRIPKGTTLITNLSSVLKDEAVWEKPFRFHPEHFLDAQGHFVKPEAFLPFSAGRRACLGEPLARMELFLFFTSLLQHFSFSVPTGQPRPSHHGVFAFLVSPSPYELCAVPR
Chain of Cytochrome P450 2C9 (Homo sapiens) (P11712 whole entry, looked up): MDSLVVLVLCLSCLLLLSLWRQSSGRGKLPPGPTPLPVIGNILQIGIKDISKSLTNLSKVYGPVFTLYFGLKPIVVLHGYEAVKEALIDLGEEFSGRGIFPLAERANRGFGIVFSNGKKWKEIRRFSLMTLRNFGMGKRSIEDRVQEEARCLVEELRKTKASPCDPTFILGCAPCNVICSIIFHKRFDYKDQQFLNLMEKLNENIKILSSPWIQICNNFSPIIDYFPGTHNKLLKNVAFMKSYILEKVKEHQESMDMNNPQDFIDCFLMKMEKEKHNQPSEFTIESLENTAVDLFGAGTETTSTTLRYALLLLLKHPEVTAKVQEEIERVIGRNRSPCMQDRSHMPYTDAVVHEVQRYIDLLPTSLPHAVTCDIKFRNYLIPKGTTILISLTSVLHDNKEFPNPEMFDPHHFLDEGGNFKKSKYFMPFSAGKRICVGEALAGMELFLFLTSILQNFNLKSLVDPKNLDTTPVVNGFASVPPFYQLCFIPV

Turning to `CS(=O)(=O)Nc1c(O)ccc2c1CCC[C@H]2C1=NCCN1`, the Potency result in [1], in experiment [4], in experiment [5], in experiment [7] and in experiment [8] was “inactive” in each case. The Potency in [2] and in experiment [3] was > 46 µM (inactive) throughout. Also, the activity change, negative = inhibition in experiment [6] was -4.88% (inactive). In addition, the figures for the max response in experiment [6] (setting [19]) and in experiment [6] (setting [20]) were -12.4% and -17.3%, respectively.
With `CCCN=C(N)NCCC[C@H](N)C(=O)O`, the Potency in experiment [2] was > 46 µM (inactive); in experiment [3] it was > 46 µM (inactive); in [9] it was 3.98 µM (active); in experiment [10], 7.94 µM (active); in experiment [11], 2 µM (active). The Potency result in experiment [4], in [12], in experiment [7] and in experiment [8] was “inactive” in each case. The activity change, negative = inhibition in experiment [6] was -1.86% (inactive). Also, the max response is -18.5% in experiment [6] (setting [19]) and -20.5% in experiment [6] (setting [20]).
Consider `CC(C)=CCC/C(C)=C/CC/C(C)=C/CC/C(C)=C/CO`, for which the activity change, negative = inhibition in experiment [6] was 7.37% (inactive). Also, the max response in experiment [6] (setting [19]) came to 9.56%; in experiment [6] (setting [20]), 21.5%. Besides, the Potency entry in [12] and in [8] was “inactive” throughout.
`OC[C@H]1NC[C@@H](O)[C@@H](O)[C@H]1O`: the Potency entry in [1], in [4], in experiment [5], in experiment [12], in experiment [7] and in experiment [8] was “inactive” throughout. For the same molecule, the Potency in experiment [2] and in [3] was > 46 µM (inactive) throughout.
With `OC[C@H]1O[C@H](n2cnc3c(NC4CCCC4)nc(Cl)nc32)[C@@H](O)[C@@H]1O`, the Potency in experiment [1] was 39.8 µM (active); in [2] it was > 46 µM (inactive); in experiment [3], > 46 µM (inactive). Further, the Potency entry in experiment [4], in experiment [5], in experiment [12], in [7] and in [8] was “inactive” in each case.
Take `O=C(NCCCN1CCCCCC1)[C@@H](c1ccccc1)C1CCCCC1`: the Potency in [1] was 31.6 µM (active); in experiment [2] it was > 46 µM (inactive); in [3] it was > 46 µM (inactive); in [13], 3.98 µM (active); in experiment [10], 0.631 µM (active). Also, the Potency result in experiment [12], in [7] and in experiment [8] was “inactive” each time.
Regarding `N[C@@H](C(=O)O)c1ccc(C(=O)O)c(O)c1`, the Potency entry in experiment [1], in [4], in [5], in experiment [12] and in [7] was “inactive” in each case. Moreover, the Potency in experiment [2] was > 46 µM (inactive); in experiment [3], > 46 µM (inactive); in experiment [8], 23.8 µM (active).
For `CN1Cc2c(C(=O)OC(C)(C)C)ncn2-c2ccsc2C1=O`, the Potency in experiment [1] is 15.8 µM (active); in experiment [2] it was > 46 µM (inactive); in experiment [3] it was > 46 µM (inactive); in experiment [9], 5.01 µM (active); in [11], 1.26 µM (active). The Potency entry in experiment [4], in [12], in experiment [7] and in [8] was “inactive” each time.
For `O=C(NC[C@H]1CCCCN1)c1cc(OCC(F)(F)F)ccc1OCC(F)(F)F`, the activity change, negative = inhibition in experiment [14] (at 38 µM (top of the series)) is 4.16% (inactive); in [15] (at 38 µM (top of the series)), -11% (inactive). Further, in [16] (at 38 µM (top of the series)), the activity, negative = inhibition was -13.8% (inactive). The Potency result in experiment [4], in experiment [5], in experiment [18], in experiment [7] and in experiment [8] was “inactive” in each case. Moreover, in experiment [17], the molecule was called inactive.
For the molecule `N=C(N)SCCc1ccc(OCc2ccc([N+](=O)[O-])cc2)cc1`, the results for the Potency in [1], in [2] and in experiment [3] were 31.6 µM (active), > 46 µM (inactive) and > 46 µM (inactive), respectively. The Potency result in experiment [5], in experiment [12], in experiment [7] and in [8] was “inactive” throughout.
On to `NCCC[C@@H](N)C(=O)O`, for which the activity change, negative = inhibition in experiment [14] (at 7.69 µM (top of the series)) is -2% (inactive); in experiment [15] (at 7.69 µM (top of the series)), -0.481% (inactive). Besides, the activity, negative = inhibition in experiment [16] (at 7.69 µM (top of the series)) is 1.44% (inactive). Further, the Potency entry in [5] and in experiment [8] was “inactive” each time.
